The results in this text go back to PubChem BioAssay (Tox21).

Structures are written as SMILES. Results filed as inconclusive are left out. Some structures have more than one record in an assay (separate samples or runs), and their calls can disagree. The source made the active and inactive calls. Unless noted, calls follow the shape of the dose curve; as a rule, active = well fitted curve in the direction sought with a large enough effect in the repeat runs; inconclusive = weak or mixed curves; inactive = no such curve, though single readings can be large; an effect the other way counts as inactive or inconclusive.

Test [1] is described as follows: qHTS assay to identify small molecule agonists of the vitamin D receptor (VDR) signaling pathway - cell viability counter screen (AID 743224). Also: nearly all actives have a fitted effect of over 50% in size. Also: potency is read from the fitted curve at half-maximal effect. In short, it runs like this:
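VDR-bla cell line, quantitative HTS format; 16 h compound incubation (37C, 5% CO2); ATP-based CellTiter-Glo luminescence measured in the reporter assay wells.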
Background: In qHTS, concentration-response curves come from the screen itself.

Test [2] is described as follows: qHTS assay to identify small molecule agonists of the NFkB signaling pathway (AID 1159509; active = well fitted curve in the direction sought with a large enough effect in the signal ratio in the repeat runs, not every such curve was filed as active; the % refers to the signal ratio; also: series mostly up to about 61 µM). An outline of the steps: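 NFkB-bla ME-180 cells carry a beta-lactamase reporter under an NF-kB response element. They were plated overnight, then exposed to compounds for 5 h at 37 C. Read-out is LiveBLAzer FRET after 1.5 hr at room temperature (405 nm excitation; 460/530 nm emission).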

Test [3] is described as follows: qHTS assay to identify small molecule agonists of the NFkB signaling pathway - cell viability counter screen (AID 1159515; calls by dose curve; also: series mostly up to about 61 µM; nearly all actives have a fitted effect of over 55% in size). An outline of the steps: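 Viability in NFkB-bla ME-180 cells was measured by CellTiter-Glo luminescence, 30 min room temperature, in wells already treated 5 hr with compounds and read for reporter FRET.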
Test [4] can be described thus: qHTS assay to identify small molecule agonists of the endoplasmic reticulum stress response signaling pathway (AID 1159516; active = well fitted activation curve with a large enough effect in the signal ratio in the repeat runs, not every such curve was filed as active; the % refers to the signal ratio). In short, it runs like this: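 ER stress element reporter (bla) in HeLa. 1,500 cells/well, overnight attachment; 5 hr compound; 2 hr RT substrate; dual-emission fluorescence.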
Test [5] in a line: qHTS assay to identify small molecule agonists of the endoplasmic reticulum stress response signaling pathway - cell viability counter screen (AID 1159517; calls by dose curve;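 also: HeLa cells carrying an ER stress response element beta-lactamase reporter; series mostly up to about 61 µM; nearly all actives have a fitted effect of over 50% in size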). In short, it runs like this:
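HeLa cells carrying an ESRE-driven beta-lactamase reporter receive compound for 5 hr at 37 C. Cell viability is then gauged with CellTiter-Glo by luminescence, 30 min at room temperature.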

Test [6] can be described thus: qHTS assay to identify small molecule antagonists of the retinoid-related orphan receptor gamma (ROR-gamma) signaling pathway - cell viability counter screen (AID 1159520). Also: nearly all actives have a fitted effect of over 50% in size. An outline of the steps: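 Cytotoxicity was read from cellular ATP (CellTiter-Glo luminescence) after 16 hr at 37 C with 1 uM doxycycline induction. The inducer was added 2 hr after compound transfer to Tet-on ROR gamma CHO cells.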

Test [7] has as its target Nuclear receptor ROR-gamma (Homo sapiens) (UniProt P51449). The experiment in a line: qHTS assay to identify small molecule antagonists of the retinoid-related orphan receptor gamma (ROR-gamma) signaling pathway (AID 1159521;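 also: CHO cells with doxycycline inducible ROR-gamma driving an RORE luciferase reporter; top concentration of the series differs between compounds; nearly all actives have a fitted effect of over 50% in size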). An outline of the steps:
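CHO Tet-on RORγ, RORE-luc reporter. Cpd 2 h pre-incubation, then dox hyclate 1 uM final, 16 h, 37 C/5% CO2. ONE-Glo luminescence; decrease = antagonist.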

The nature of test [8]: qHTS assay to identify small molecule agonists of the AP-1 signaling pathway - cell viability counter screen (AID 1159525; calls by dose curve; also: nearly all actives have a fitted effect of over 55% in size). In short, it runs like this: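 Luminescent ATP readout (Cell Titer Glo, 30 min RT), normalised to DMSO and tetra n-octyl ammonium bromide controls. Cells were ME-180 AP-1-bla in 0.5% dialyzed FBS Opti-MEM, with a 5 h, 37 °C compound exposure.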
Test [9] can be described thus: qHTS assay to identify small molecule agonists of the AP-1 signaling pathway (AID 1159526; calls by dose curve).
Test [10] deals with Retinoic acid receptor RXR-alpha (Homo sapiens) (UniProt P19793). The experiment in a line: qHTS assay to identify small molecule agonists of the RXR signaling pathway (AID 1159527; calls by dose curve; also: nearly all actives have a fitted effect of over 35% in size). An outline of the steps:
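Read-out: beta-lactamase FRET ratio (405 nm excitation, 460 and 530 nm emission) after 2 hr substrate loading at room temperature. Cells were RXR-alpha-UAS-bla HEK 293T treated with compounds for 16 hr in 2% charcoal-stripped FBS medium.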

Test [11] is described as follows: qHTS assay to identify small molecule agonists of the RXR signaling pathway - cell viability counter screen (AID 1159529). In short, it runs like this: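 HEK 293T RXRa-bla cells, 2% CS-FBS; 5 h settle; cpd 16 h 37 C, 5% CO2; CellTiter-Glo 30 min RT, luminescence. Tetraoctyl ammonium bromide as positive control.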
Test [12] is described as follows: qHTS assay to identify small molecule antagonists of the retinoid acid receptor (RAR) signaling pathway - cell viability counter screen (AID 1159551). Also: nearly all actives have a fitted effect of over 35% in size. In short, it runs like this: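 Following overnight attachment, C3RL4 reporter cells received DMSO-dissolved compounds and then retinol (1 uM final). Six hours later at 37 C, ATP content was measured by CellTiter-Glo luminescence.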

The nature of test [13]: qHTS assay to identify small molecule antagonists of the retinoic acid receptor (RAR) signaling pathway (AID 1159552; also: nearly all actives have a fitted effect of over 50% in size). An outline of the steps: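 Cells of the C3RL4 line were seeded, incubated overnight, then dosed with compounds in DMSO followed immediately by retinol (1 uM final). Six hours later luciferase detection reagent went in; signal was measured after 30 min at RT.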

The nature of test [14]: qHTS assay to identify small molecule antagonists of the vitamin D receptor (VDR) signaling pathway - cell viability counter screen (AID 743225). Also: nearly all actives have a fitted effect of over 50% in size. In short, it runs like this:
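Read-out: CellTiter-Glo luminescence measured 30 min after reagent addition at room temperature. Cells were VDR-bla HEK 293T exposed 16 h at 37C, 5% CO2, to compound with 3 nM final calcitriol agonist.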

A short description of test [15]: qHTS assay to identify small molecule agonists of the retinoic acid receptor (RAR) signaling pathway (AID 1159553). An outline of the steps: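 Cell line C3RL4, RARE luciferase reporter. Treatment: compounds in DMSO, 6 hr, 37 C, 5% CO2, after overnight plating. Detection: luminescence, 30 min RT after reagent.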

Chain of Retinoic acid receptor RXR-alpha (Homo sapiens) (P19793 whole entry, looked up): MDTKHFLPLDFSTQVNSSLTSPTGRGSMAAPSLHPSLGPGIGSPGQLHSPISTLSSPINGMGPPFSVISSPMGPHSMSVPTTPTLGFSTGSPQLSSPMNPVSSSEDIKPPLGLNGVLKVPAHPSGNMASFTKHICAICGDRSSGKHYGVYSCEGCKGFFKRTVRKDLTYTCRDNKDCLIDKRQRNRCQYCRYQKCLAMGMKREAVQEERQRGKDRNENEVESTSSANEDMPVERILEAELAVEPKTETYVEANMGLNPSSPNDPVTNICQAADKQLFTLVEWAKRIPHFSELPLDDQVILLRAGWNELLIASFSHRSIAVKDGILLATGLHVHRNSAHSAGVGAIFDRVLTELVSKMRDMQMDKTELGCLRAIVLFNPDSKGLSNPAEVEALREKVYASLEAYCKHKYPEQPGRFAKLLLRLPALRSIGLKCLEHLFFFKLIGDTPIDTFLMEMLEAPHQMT

Turning to `CCC(=O)O`, the Potency result in test [1], in [5], in [6], in [7], in [8] and in test [9] was “inactive” each time. In addition, the Potency entry in test [10], in [11], in [12] and in test [13] was “inactive” each time. Moreover, the outcome in test [2], in test [3] and in test [4] was inactive.
For `CC1CC(OC(=O)c2ccccc2O)CC(C)(C)C1` (stereo unspecified), the Potency in test [1] was 34.3 µM (active) and inactive. Moreover, the Potency result in [14], in test [5], in test [6], in test [7], in [8] and in test [10] was “inactive” throughout. For the same compound, the Potency result in test [11], in test [12], in [13] and in test [15] was “inactive” in each case. Further, the outcome in test [2], in test [3] and in [4] was inactive.
As for `C/C=C(C)/C=C/C=C(C)C`, the Potency result in test [1], in test [14], in test [5], in test [6], in [8] and in [10] was “inactive” each time. For the same compound, the Potency entry in [11] and in test [12] was “inactive” throughout. Also, the compound was called inactive in [2], in test [3] and in [4].
In the case of `OCC1CCCO1` (stereo unspecified), the Potency result in [1], in test [14], in test [5], in test [6], in [7] and in test [8] was “inactive” in each case. In addition, the Potency entry in [9], in test [11], in test [12], in test [13] and in test [15] was “inactive” throughout. Also, the outcome in [2], in test [3] and in [4] was inactive.
As to `Clc1cc(Cl)c(Cl)cc1Cl`, the Potency result in [1], in test [5], in test [7], in test [8], in [9] and in test [10] was “inactive” throughout. Besides, the Potency entry in test [11], in [12], in test [13] and in test [15] was “inactive” each time. The result in [2], in [3] and in [4] was inactive.
As to `CN(CCOc1ccc(CC2SC(=O)NC2=O)cc1)c1ccccn1` (stereo unspecified), the compound was called inactive in test [2], in test [3] and in test [4]. Also, the Potency result in [5], in test [6], in [7], in test [8], in test [9] and in test [11] was “inactive” throughout. Further, the Potency entry in [12] is “inactive”.
With `C=C(C)C(=O)OCCC[Si](OC)(OC)OC`, the Potency entry in test [1], in test [5], in test [7], in test [8], in test [9] and in test [10] was “inactive” in each case. Also, the Potency entry in test [11], in [12], in test [13] and in [15] was “inactive” throughout. The compound was classed as inactive in test [2], in test [3] and in [4].
Regarding `C=C(C)C(=O)OCCCCCCCCCCCC`, the Potency result in test [1], in [14], in test [5], in test [7], in test [8] and in test [9] was “inactive” each time. In addition, the Potency entry in test [10], in test [11], in test [12], in test [13] and in test [15] was “inactive” in each case. The call in test [2], in test [3] and in [4] was inactive.
Regarding `CCc1ccc(O)cc1`, the Potency entry in test [1], in [5], in [7], in test [8], in test [9] and in test [10] was “inactive” in each case. The Potency result in test [11], in test [12], in test [13] and in [15] was “inactive” throughout. Moreover, the compound was called inactive in test [2], in test [3] and in [4].
`CS(=O)(=O)c1ccc([C@@H](O)[C@@H](CO)NC(=O)C(Cl)Cl)cc1`: the Potency entry in [1], in test [5], in [6], in test [8], in [9] and in test [10] was “inactive” each time. Also, the Potency result in test [11] and in test [12] was “inactive” in each case. Further, the result in test [2], in test [3] and in [4] was inactive.
